Results published in PubChem BioAssay (Tox21).
Inconclusive results are not listed. Activity calls are given as the source filed them. Unless noted, calls follow the shape of the dose curve; as a rule, active = well fitted curve in the direction sought with a large enough effect in the repeat runs; inconclusive = weak or mixed curves; inactive = no such curve, though single readings can be large; an effect the other way counts as inactive or inconclusive.

Columns and labels:
[1] = qHTS assay to identify small molecule HDAC inhibitors (AID 1259364); also: top concentration of the series differs between compounds; nearly all actives have a fitted effect of over 45% in size
How it was run: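 Wild-type HCT-116 cells, plated overnight at 37 C, exposed to compounds 2 hr at 37 C; luminogenic HDAC-Glo substrate then added 30 min at room temperature. Luminescence reports relative endogenous class I/II HDAC activity.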

[2] = qHTS assay to identify small molecule HDAC inhibitors - cell viability counter screen (AID 1259365); also: series mostly up to about 92 µM; nearly all actives have a fitted effect of over 50% in size
How it was run: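 Wild-type HCT-116 cells, 1,500/well, cultured overnight, then compound-treated 2 h at 37 C. Viability measured as ATP luminescence with CellTiter-Glo after 30 min at room temperature.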

[3] = qHTS assay to identify small molecule agonists of the sonic hedgehog signaling (Shh) pathway - cell viability counter screen (AID 1259366); also: nearly all actives have a fitted effect of over 50% in size
How it was run: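 NIH/3T3-derived Gli1-Luc reporter cells, 2,000 per well, received compound after 4 h and were treated about 23 h at 37C. Viability measured in the same wells by CellTiter-Fluor fluorescence after 1 h.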

[4] = qHTS assay to identify small molecule antagonists of the sonic hedgehog signaling (Shh) pathway - cell viability counter screen (AID 1259367); also: nearly all actives have a fitted effect of over 55% in size
How it was run: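 Cells: 3T3 Gli1-Luc, 2,000/well, 4 hr pre-incubation. Compounds in DMSO, then conditioned medium. Incubation 24 hr, 37C, 5% CO2. CellTiter-Fluor at 23 hr, 1 hr, fluorescence.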

[5] = qHTS assay to identify small molecule agonists of the sonic hedgehog signaling (Shh) pathway (AID 1259368; calls by dose curve;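 also: NIH/3T3-derived 3T3Gli1-Luc cells carrying a stable Gli1-driven firefly luciferase reporter; series mostly up to about 92 µM; nearly all actives have a fitted effect of over 15% in size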)
How it was run: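 NIH/3T3-derived 3T3Gli1-Luc cells with stably integrated Gli1-driven firefly luciferase, 2,000 cells/well, compounds added after 4 hr. Incubated 24 hr at 37C, 5% CO2; luminescence read after 30 min with luciferase reagent at room temperature.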

[6] = qHTS assay to identify small molecule antagonists of the sonic hedgehog signaling (Shh) pathway (AID 1259369; calls by dose curve; also: nearly all actives have a fitted effect of over 45% in size)
How it was run: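 NIH/3T3-derived Gli1-Luc reporter cells plated 4 h, dosed with compound, then stimulated with conditioned medium for 24 h at 37 C. Firefly luciferase luminescence read after 30 min with detection reagent at room temperature.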

[7] = biological target: Estrogen receptor beta (Homo sapiens) (UniProt Q92731); assay: qHTS assay to identify small molecule agonists of the estrogen receptor beta (ER-beta) signaling pathway (AID 1259377; active = well fitted activation curve with a large enough effect in the signal ratio in the repeat runs, not every such curve was filed as active; the % refers to the signal ratio)
How it was run: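 ER-beta-UAS-bla HEK293T cells in medium with 2% charcoal-stripped FBS were exposed to compounds for 16 h at 37C. Beta-lactamase reporter activity was read as fluorescence after 2 h with LiveBLAzer B/G FRET substrate at room temperature.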

[8] = biological target: Estrogen receptor beta (Homo sapiens) (UniProt Q92731); assay: qHTS assay to identify small molecule antagonists of the estrogen receptor beta (ER-beta) signaling pathway (AID 1259378; active = well fitted inhibition curve with a large enough effect in the signal ratio in the repeat runs, not every such curve was filed as active; the % refers to the signal ratio)
How it was run: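 Antagonist mode: compounds added to beta-lactamase reporter HEK293T ER-beta-UAS cells stimulated with E2 (1nM final), 16 hr at 37C. LiveBLAzer B/G FRET substrate, 2 hours room temperature, fluorescence read-out.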

[9] = qHTS assay to identify small molecule agonists of the androgen receptor (AR) signaling pathway in the presence of an antagonist - cell viability counter screen (AID 1259379);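 also: MDA-kb2 human breast cancer cells carrying an MMTV luciferase reporter; series mostly up to about 92 µM; nearly all actives have a fitted effect of over 25% in size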
How it was run: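 MDA-kb2 cells (MMTV-luciferase, AR/GR), 3,000/well, 5 h attachment, then 3.0 µM nilutamide (final) and compounds at 15 concentrations. Viability by CellTiter-Fluor fluorescence after 16 h at 37 °C, 0% CO2, in the reporter wells.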

[10] = qHTS assay to identify small molecule agonists of the estrogen receptor beta (ER-beta) signaling pathway - cell viability counter screen (AID 1259380); also: nearly all actives have a fitted effect of over 30% in size
How it was run: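 ER-beta-UAS-bla HEK293T cells in medium with 2% charcoal-stripped FBS, pre-incubated 6 hr, then treated 16 hr at 37C. Cytotoxicity read in the same wells by CellTiter-Glo luminescence after 30 min at room temperature.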

[11] = biological target: Estrogen receptor (Homo sapiens) (UniProt P03372); assay: qHTS assay to identify small molecule agonists of the estrogen receptor alpha (ER-alpha) signaling pathway in the presence of an antagonist (AID 1259383; calls by dose curve; also: top concentration of the series differs between compounds; nearly all actives have a fitted effect of over 15% in size)
How it was run: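 VM7Luc4E2 cells express endogenous full-length ER-alpha with an ERE-luciferase reporter and were hormone-deprived for 5 days. Compounds at 15 concentrations were added with 10.0nM ICI-182,780 for 22hr at 37C. Luminescence was read with ONE-Glo.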

[12] = qHTS assay to identify small molecule agonists or antagonists of the thyroid stimulating hormone receptor (TSHR) signaling pathway - wild type cell line counter screen (AID 1259384; calls by dose curve)
How it was run: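 Counter screen in untransfected Hek293: compounds (15-point titration, triplicate) plus phosphodiesterase inhibitor Ro20-1724 added after 18 h plating; 30 min RT. Intracellular cAMP via competitive d2/cryptate immunoassay, 1 h incubation.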

[13] = biological target: Thyrotropin receptor (Homo sapiens) (UniProt P16473); assay: qHTS assay to identify small molecule antagonists of the thyroid stimulating hormone receptor (TSHR) signaling pathway (AID 1259385; calls by dose curve; also: nearly all actives have a fitted effect of over 20% in size)
How it was run: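 Antagonist mode: compound-treated TSHR-expressing HEK293 cells were stimulated with 1.5 ng/mL TSH (final) in presence of Ro20-1724 for 30 min at RT. HTRF cAMP detection after 1 h; each compound tested at 15 concentrations, triplicate.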

[14] = qHTS assay to identify small molecule agonists of the estrogen receptor alpha (ER-alpha) signaling pathway in the presence of an antagonist - cell viability counter screen (AID 1259386);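 also: series mostly up to about 92 µM; cells exposed to compounds for 22 h at 37 °C before the viability read; nearly all actives have a fitted effect of over 30% in size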
How it was run: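 Cell viability in VM7Luc4E2 cells (endogenous full-length ER-alpha) measured by CellTiter-Fluor fluorescence in the same wells as the luciferase screen. Cells pre-cultured 5 days in charcoal-stripped serum, then treated 22 h with compounds at 15 concentrations plus 10.0nM ICI-182,780.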

[15] = biological target: Progesterone receptor (Homo sapiens) (UniProt P06401); assay: qHTS assay to identify small molecule antagonists of the progesterone receptor (PR) signaling pathway (AID 1346795; active = well fitted inhibition curve with a large enough effect in the signal ratio in the repeat runs, not every such curve was filed as active; the % refers to the signal ratio)
How it was run: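 PR-UAS-bla HEK293T cells with beta-lactamase reporter under UAS control, in 2% charcoal-stripped FBS, treated with compounds plus 1 nM promegestone (R5020, final) for 16 hr at 37C. Read-out: FRET beta-lactamase substrate fluorescence after 2 hr at room temperature.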

[16] = qHTS assay to identify small molecule antagonists of the progesterone receptor (PR) signaling pathway - cell viability counter screen (AID 1346798); also: series mostly up to about 92 µM; nearly all actives have a fitted effect of over 50% in size
How it was run: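 PR-UAS-bla HEK293T cells, 3,000/well in 2% charcoal-stripped FBS medium, dosed with compounds plus R5020 agonist and incubated 16 h at 37C. Viability then measured in the same wells by CellTiter-Glo luminescence after 30 min at RT.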

[17] = qHTS assay to identify small molecule agonists of the progesterone receptor (PR) signaling pathway - cell viability counter screen (AID 1346799; calls by dose curve; also: nearly all actives have a fitted effect of over 45% in size)
How it was run: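 Counter screen in the PR-UAS-bla HEK293T wells (2% charcoal-stripped FBS, 16 h compound exposure at 37 C) after the bla read. CellTiter-Glo added, 30 min at room temperature, luminescence read as cell viability.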

[18] = qHTS assay to identify small molecule antagonists of the TGF-beta/Smad signaling pathway - cell viability counter screen (AID 1346824); also: nearly all actives have a fitted effect of over 50% in size
How it was run: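 Cytotoxicity counter-screen run in the same wells as the beta-lactamase Smad reporter read: CellTiter-Glo luminescence after 30 min at room temperature. HEK 293T SBE-bla cells had 5 hr compound exposure at 37 C with TGF-beta1 (0.25 ng/mL stock).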

[19] = qHTS assay to identify small molecule antagonists of the estrogen receptor beta (ER-beta) signaling pathway - cell viability counter screen (AID 1259382);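 also: HEK293T cells carrying ER-beta-UAS-bla reporter stimulated with estradiol; series mostly up to about 92 µM; nearly all actives have a fitted effect of over 55% in size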
How it was run: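 ER-beta-UAS-bla HEK293T cells in 2% charcoal-stripped FBS medium, treated with compound plus 1 nM 17-beta-estradiol for 16 h at 37C. Viability read by CellTiter-Glo luminescence after 30 min at room temperature in the same wells.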

[20] = biological target: Progesterone receptor (Homo sapiens) (UniProt P06401); assay: qHTS assay to identify small molecule agonists of the progesterone receptor (PR) signaling pathway (AID 1346784; calls by dose curve; also: nearly all actives have a fitted effect of over 30% in size)
How it was run: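 PR-UAS-bla HEK 293T cells (beta-lactamase reporter under UAS) in 2% charcoal-stripped FBS, dosed with 23 nL compound after 6 hr, incubated 16hr at 37C. LiveBLAzer B/G FRET substrate added, fluorescence read after 2 hours.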

Measured: Potency

Sequence of Thyrotropin receptor (Homo sapiens) (P16473 whole entry, looked up): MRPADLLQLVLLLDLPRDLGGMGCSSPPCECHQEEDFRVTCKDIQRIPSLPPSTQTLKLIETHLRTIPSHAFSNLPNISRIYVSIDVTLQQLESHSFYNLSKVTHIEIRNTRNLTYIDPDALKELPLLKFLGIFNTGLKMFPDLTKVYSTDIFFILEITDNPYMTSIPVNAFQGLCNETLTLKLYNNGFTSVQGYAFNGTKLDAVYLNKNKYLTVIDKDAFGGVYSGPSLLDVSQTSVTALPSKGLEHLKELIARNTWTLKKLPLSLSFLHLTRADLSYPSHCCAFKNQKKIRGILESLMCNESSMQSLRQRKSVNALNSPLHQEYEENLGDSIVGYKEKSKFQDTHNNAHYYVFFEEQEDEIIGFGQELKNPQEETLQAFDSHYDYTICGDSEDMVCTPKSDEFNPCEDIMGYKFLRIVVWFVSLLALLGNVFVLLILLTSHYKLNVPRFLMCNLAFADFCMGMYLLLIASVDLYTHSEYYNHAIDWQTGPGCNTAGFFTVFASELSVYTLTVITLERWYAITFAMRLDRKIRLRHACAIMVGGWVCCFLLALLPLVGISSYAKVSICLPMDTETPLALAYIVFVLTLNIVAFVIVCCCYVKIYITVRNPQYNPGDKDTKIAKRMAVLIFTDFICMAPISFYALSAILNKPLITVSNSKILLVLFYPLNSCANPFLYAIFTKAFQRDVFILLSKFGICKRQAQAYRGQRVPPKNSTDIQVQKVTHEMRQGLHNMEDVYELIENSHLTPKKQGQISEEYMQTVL
Sequence of Progesterone receptor (Homo sapiens) (P06401 whole entry, looked up): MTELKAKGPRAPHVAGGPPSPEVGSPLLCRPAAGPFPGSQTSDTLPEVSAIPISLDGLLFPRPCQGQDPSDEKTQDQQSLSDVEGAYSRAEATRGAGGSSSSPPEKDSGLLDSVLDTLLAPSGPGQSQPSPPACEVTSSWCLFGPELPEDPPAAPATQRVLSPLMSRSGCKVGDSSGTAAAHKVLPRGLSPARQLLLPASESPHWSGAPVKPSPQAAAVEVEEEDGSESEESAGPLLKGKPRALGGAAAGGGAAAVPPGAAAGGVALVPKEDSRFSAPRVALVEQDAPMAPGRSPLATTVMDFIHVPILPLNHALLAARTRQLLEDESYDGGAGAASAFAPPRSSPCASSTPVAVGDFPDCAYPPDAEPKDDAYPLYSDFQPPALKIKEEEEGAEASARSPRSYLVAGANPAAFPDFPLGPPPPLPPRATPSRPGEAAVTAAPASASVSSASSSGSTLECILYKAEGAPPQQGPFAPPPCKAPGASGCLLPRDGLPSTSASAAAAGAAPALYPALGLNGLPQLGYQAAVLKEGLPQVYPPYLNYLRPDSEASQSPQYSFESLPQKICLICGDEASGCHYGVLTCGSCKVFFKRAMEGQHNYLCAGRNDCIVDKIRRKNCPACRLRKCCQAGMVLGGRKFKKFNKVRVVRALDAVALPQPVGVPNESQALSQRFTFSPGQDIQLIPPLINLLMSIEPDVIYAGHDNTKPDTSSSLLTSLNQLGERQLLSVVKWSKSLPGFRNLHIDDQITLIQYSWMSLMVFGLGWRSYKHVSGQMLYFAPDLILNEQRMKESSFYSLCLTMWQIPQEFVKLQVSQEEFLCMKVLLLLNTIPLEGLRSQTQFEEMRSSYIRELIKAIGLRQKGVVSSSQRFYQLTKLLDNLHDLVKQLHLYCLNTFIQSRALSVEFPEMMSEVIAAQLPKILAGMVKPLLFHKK
Sequence of Estrogen receptor (Homo sapiens) (P03372 whole entry, looked up): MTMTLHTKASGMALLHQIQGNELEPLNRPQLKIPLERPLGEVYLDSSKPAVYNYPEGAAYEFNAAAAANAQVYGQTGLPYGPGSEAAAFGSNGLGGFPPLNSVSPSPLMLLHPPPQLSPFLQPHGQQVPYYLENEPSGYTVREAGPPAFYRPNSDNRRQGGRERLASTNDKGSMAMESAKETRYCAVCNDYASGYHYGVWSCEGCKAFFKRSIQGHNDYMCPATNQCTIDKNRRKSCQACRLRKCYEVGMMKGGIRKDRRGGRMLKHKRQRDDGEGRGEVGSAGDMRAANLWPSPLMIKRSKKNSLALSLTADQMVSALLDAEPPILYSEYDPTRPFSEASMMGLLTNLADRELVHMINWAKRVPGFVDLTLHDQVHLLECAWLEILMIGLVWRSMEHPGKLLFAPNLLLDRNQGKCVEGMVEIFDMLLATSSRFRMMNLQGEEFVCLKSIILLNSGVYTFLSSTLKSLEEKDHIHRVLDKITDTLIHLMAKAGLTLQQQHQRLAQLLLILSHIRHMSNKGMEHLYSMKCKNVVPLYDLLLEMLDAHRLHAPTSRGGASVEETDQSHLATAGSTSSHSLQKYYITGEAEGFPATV
Sequence of Estrogen receptor beta (Homo sapiens) (Q92731 whole entry, looked up): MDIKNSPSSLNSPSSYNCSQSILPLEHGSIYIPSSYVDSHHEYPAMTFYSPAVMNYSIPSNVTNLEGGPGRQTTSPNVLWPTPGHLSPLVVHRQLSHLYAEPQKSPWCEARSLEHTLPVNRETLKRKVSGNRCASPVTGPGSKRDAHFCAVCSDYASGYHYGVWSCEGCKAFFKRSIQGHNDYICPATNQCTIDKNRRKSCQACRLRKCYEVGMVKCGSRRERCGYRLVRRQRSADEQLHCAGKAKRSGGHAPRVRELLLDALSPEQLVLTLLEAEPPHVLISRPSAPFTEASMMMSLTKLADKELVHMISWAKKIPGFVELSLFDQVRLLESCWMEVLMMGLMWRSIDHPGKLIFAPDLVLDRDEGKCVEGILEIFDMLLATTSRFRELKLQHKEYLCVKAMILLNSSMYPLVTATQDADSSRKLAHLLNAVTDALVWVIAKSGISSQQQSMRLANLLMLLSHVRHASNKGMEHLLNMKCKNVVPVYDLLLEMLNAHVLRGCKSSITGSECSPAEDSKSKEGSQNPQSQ

C=CC(C)(O)CC/C=C(\C)CC (configuration not stated)
not listed: [19] | [20]
inactive: all other assays above

C1=CCC(c2ccccc2)CC1 (configuration not stated)
not listed: [11] | [16] | [20]
inactive: all other assays above

O=S(=O)(O)c1cc(O)ccc1O
not listed: [11]
inactive: all other assays above

CC(C)c1ccccc1O
not listed: [11] | [12] | [20]
inactive: all other assays above

CCCCC(CC)CNC(=O)CC(C)OC(=O)CCC(=O)O (configuration not stated)
not listed: [8]
inactive: all other assays above

CCCCC[Si](OCC)(OCC)OCC
not listed: [9] | [11] | [12] | [16] | [17] | [19]
inactive: all other assays above

Nc1cc(Cl)cc(S(=O)(=O)O)c1O
not listed: [7] | [8]
inactive: all other assays above
